Experimental data reported in PubChem BioAssay (EPA / NIEHS).
“And” between values parts separate entries of the source, which are not always exact repeats. Equal entries are not always repeated. The source holds several records for some structures; these can differ, active in one and inactive in another. The source made the active and inactive calls. Rule for the calls: active = hit-call score of the fitted dose curve at least 0.9, where 1 is the maximum; inactive = score below 0.9.

The molecules below were run on Pro-epidermal growth factor (Homo sapiens) (UniProt P01133) (assay: LTEA_HepaRG_EGF: Life Technologies and Expression Analysis (LTEA) Assay for Epidermal growth factor (EGF) using HepaRG (AID 2283489)). Settings: mRNA level, 48 h; actives raise or lower the signal.
Method in brief: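 qRT-PCR readout of EGF transcript after 48 h chemical exposure of HepaRG cells; eight concentrations from 100 uM down in half-log steps, duplicate wells, 0.5% DMSO vehicle. Bidirectional curve fitting against DMSO baseline.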

`CCOC(=O)C(Cl)Cc1cc(-n2nc(C)n(C(F)F)c2=O)c(F)cc1Cl` (configuration not stated) was tested. Which outcome did it give?
Its outcome is “inactive”.

Which outcome does the source give for `CC(C)Oc1cc(-n2nc(C(C)(C)C)oc2=O)c(Cl)cc1Cl` here?
The outcome was “inactive”.

Which outcome does the source give for `Cc1cc(Cl)ccc1OCC(=O)O` here?
The outcome was “inactive”.

For `COP(=S)(OC)Oc1nc(Cl)c(Cl)cc1Cl`, which outcome is on record?
The outcome was “inactive”.

With `CNC(=O)ON=CC(C)(C)SC` as the molecule, how does the outcome read?
The outcome was “inactive”.

Which outcome does the source give for `CC(Oc1ccc(Cl)cc1Cl)C(=O)O` (configuration not stated) here?
The outcome was “inactive”.

`CCCCNC(=O)OCC#CI` was tested. Which outcome did it give?
Its outcome is “inactive”.

For `Oc1ccccc1-c1ccccc1`, which outcome is on record?
The outcome was “inactive”.

With `COC(=O)C(C)Oc1ccc(Oc2ccc(Cl)cc2Cl)cc1` (configuration not stated) as the molecule, how does the outcome read?
The outcome was “inactive”.

What follows are molecules tested on Early growth response protein 1 (EGR1) transcription factor, EGR1 (gene 1958) (assay: LTEA_HepaRG_EGR1: Life Technologies and Expression Analysis (LTEA) Assay for Early growth response protein 1 (EGR1) transcription factor using HepaRG (AID 2283490)). Settings: mRNA level, 48 h; actives raise or lower the signal.
Method in brief: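 EGR1 expression change in human HepaRG after 48 h chemical exposure, assessed by housekeeping-normalized qRT-PCR; concentration-response up to 100 uM, fitted in both directions against DMSO controls.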

With `N#Cc1cc(Br)c(O)c(Br)c1` as the molecule, how does the AC50 read?
Its AC50 is 10 µM (active).

With `CCOC(=O)C(Cl)Cc1cc(-n2nc(C)n(C(F)F)c2=O)c(F)cc1Cl` (configuration not stated) as the molecule, how does the outcome read?
The outcome was “inactive”.

How did the outcome turn out when `CC(C)Oc1cc(-n2nc(C(C)(C)C)oc2=O)c(Cl)cc1Cl` was run?
The outcome was “inactive”.

`COc1nc(NC(C)C)nc(NC(C)C)n1` was tested. Which outcome did it give?
The outcome was “inactive”.

For `C=CCC1=C(C)C(OC(=O)C2C(C=C(C)C)C2(C)C)CC1=O` (configuration not stated), which AC50 is on record?
Its AC50 is 64.1 µM (active) and 71.1 µM (active) and 50 µM (active).

With `CCc1nn(C)c(C(=O)NCc2ccc(C(C)(C)C)cc2)c1Cl` as the molecule, how does the AC50 read?
The AC50 was 50 µM (active).

Which outcome does the source give for `COc1cnc(OC)n2nc(NS(=O)(=O)c3c(OCC(F)F)cccc3C(F)(F)F)nc12` here?
Its outcome is “inactive”.

Which outcome does the source give for `CCOC(=O)CC(SP(=S)(OC)OC)C(=O)OCC` (configuration not stated) here?
Its outcome is “inactive”.

How did the outcome turn out when `Cc1cc(Cl)ccc1OCC(=O)O` was run?
Its outcome is “inactive”.

With `COP(=S)(OC)Oc1nc(Cl)c(Cl)cc1Cl` as the molecule, how does the outcome read?
Its outcome is “inactive”.

`CO/C=C(/C(=O)OC)c1ccccc1Oc1cc(Oc2ccccc2C#N)ncn1` was tested. Which AC50 did it give?
Its AC50 is 13 µM (active) and 13.3 µM (active).

What about the outcome of the same molecule?
The outcome was “inactive”.

With `CNC(=O)ON=CC(C)(C)SC` as the molecule, how does the outcome read?
Its outcome is “inactive”.

How did the outcome turn out when `CC(Oc1ccc(Cl)cc1Cl)C(=O)O` (configuration not stated) was run?
The outcome was “inactive”.

With `CCCCNC(=O)OCC#CI` as the molecule, how does the outcome read?
Its outcome is “inactive”.

For `COC(=O)c1ccccc1C(=O)OC`, which outcome is on record?
The outcome was “inactive”.

Which outcome does the source give for `CN(C)C(=S)SSC(=S)N(C)C` here?
The outcome was “inactive”.

For `CCCCC(CC)COC(=O)c1ccccc1C(=O)OCC(CC)CCCC` (configuration not stated), which outcome is on record?
Its outcome is “inactive”.

With `C=CCC1=C(C)[C@@H](OC(=O)[C@@H]2[C@@H](C=C(C)C)C2(C)C)CC1=O` as the molecule, how does the outcome read?
The outcome was “inactive”.

Which outcome does the source give for `CON(C)C(=O)Nc1ccc(Cl)c(Cl)c1` here?
The outcome was “inactive”.

Which outcome does the source give for `C#CCOS(=O)OC1CCCCC1Oc1ccc(C(C)(C)C)cc1` (configuration not stated) here?
The outcome was “inactive”.

With `CS/C(C)=N/OC(=O)N(C)SN(C)C(=O)O/N=C(\C)SC` as the molecule, how does the outcome read?
The outcome was “inactive”.

With `CCCN(CCC)c1c([N+](=O)[O-])cc(S(N)(=O)=O)cc1[N+](=O)[O-]` as the molecule, how does the AC50 read?
Its AC50 is 93.2 µM (active) and 83.6 µM (active) and 78.9 µM (active).

Which outcome does the source give for `Oc1ccccc1-c1ccccc1` here?
The outcome was “inactive”.

How did the outcome turn out when `COC(=O)C(C)Oc1ccc(Oc2ccc(Cl)cc2Cl)cc1` (configuration not stated) was run?
Its outcome is “inactive”.

With `O=C(O)c1nc(Cl)ccc1Cl` as the molecule, how does the outcome read?
Its outcome is “inactive”.

Each molecule was assayed on Ezrin (EZR), EZR (gene 7430) (assay: LTEA_HepaRG_EZR: Life Technologies and Expression Analysis (LTEA) Assay for Ezrin (EZR) using HepaRG (AID 2283491)). Settings: mRNA level, 48 h; actives raise or lower the signal.
Method in brief: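 Gain or loss of EZR mRNA is scored relative to 0.5% DMSO in human HepaRG cultures treated 48 h with test chemicals in duplicate, eight half-log concentrations from 100 uM.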

`N#Cc1cc(Br)c(O)c(Br)c1` was tested. Which outcome did it give?
The outcome was “inactive”.

With `CCOC(=O)C(Cl)Cc1cc(-n2nc(C)n(C(F)F)c2=O)c(F)cc1Cl` (configuration not stated) as the molecule, how does the outcome read?
Its outcome is “inactive”.

Which outcome does the source give for `CC(C)Oc1cc(-n2nc(C(C)(C)C)oc2=O)c(Cl)cc1Cl` here?
Its outcome is “inactive”.

For `COc1nc(NC(C)C)nc(NC(C)C)n1`, which outcome is on record?
Its outcome is “inactive”.

For `C=CCC1=C(C)C(OC(=O)C2C(C=C(C)C)C2(C)C)CC1=O` (configuration not stated), which outcome is on record?
The outcome was “inactive”.

Which outcome does the source give for `CCc1nn(C)c(C(=O)NCc2ccc(C(C)(C)C)cc2)c1Cl` here?
Its outcome is “inactive”.

`COc1cnc(OC)n2nc(NS(=O)(=O)c3c(OCC(F)F)cccc3C(F)(F)F)nc12` was tested. Which outcome did it give?
Its outcome is “inactive”.

`CCOC(=O)CC(SP(=S)(OC)OC)C(=O)OCC` (configuration not stated) was tested. Which outcome did it give?
Its outcome is “inactive”.

`Cc1cc(Cl)ccc1OCC(=O)O` was tested. Which outcome did it give?
Its outcome is “inactive”.

How did the outcome turn out when `COP(=S)(OC)Oc1nc(Cl)c(Cl)cc1Cl` was run?
Its outcome is “inactive”.

`CO/C=C(/C(=O)OC)c1ccccc1Oc1cc(Oc2ccccc2C#N)ncn1` was tested. Which outcome did it give?
The outcome was “inactive”.

`CNC(=O)ON=CC(C)(C)SC` was tested. Which outcome did it give?
The outcome was “inactive”.

Which outcome does the source give for `CC(Oc1ccc(Cl)cc1Cl)C(=O)O` (configuration not stated) here?
Its outcome is “inactive”.

`CCCCNC(=O)OCC#CI` was tested. Which outcome did it give?
Its outcome is “inactive”.

Which outcome does the source give for `COC(=O)c1ccccc1C(=O)OC` here?
Its outcome is “inactive”.

For `CN(C)C(=S)SSC(=S)N(C)C`, which outcome is on record?
The outcome was “inactive”.

How did the outcome turn out when `CCCCC(CC)COC(=O)c1ccccc1C(=O)OCC(CC)CCCC` (configuration not stated) was run?
Its outcome is “inactive”.

For `C=CCC1=C(C)[C@@H](OC(=O)[C@@H]2[C@@H](C=C(C)C)C2(C)C)CC1=O`, which outcome is on record?
Its outcome is “inactive”.

`CON(C)C(=O)Nc1ccc(Cl)c(Cl)c1` was tested. Which outcome did it give?
The outcome was “inactive”.

`C#CCOS(=O)OC1CCCCC1Oc1ccc(C(C)(C)C)cc1` (configuration not stated) was tested. Which outcome did it give?
Its outcome is “inactive”.

How did the outcome turn out when `CS/C(C)=N/OC(=O)N(C)SN(C)C(=O)O/N=C(\C)SC` was run?
The outcome was “inactive”.

For `CCCN(CCC)c1c([N+](=O)[O-])cc(S(N)(=O)=O)cc1[N+](=O)[O-]`, which AC50 is on record?
Its AC50 is 95.9 µM (active) and 78 µM (active).

What about the outcome of the same molecule?
Its outcome is “inactive”.

How did the outcome turn out when `Oc1ccccc1-c1ccccc1` was run?
Its outcome is “inactive”.

How did the outcome turn out when `COC(=O)C(C)Oc1ccc(Oc2ccc(Cl)cc2Cl)cc1` (configuration not stated) was run?
Its outcome is “inactive”.

Which outcome does the source give for `O=C(O)c1nc(Cl)ccc1Cl` here?
Its outcome is “inactive”.

What follows are molecules tested on Cytochrome P450 3A7 (Homo sapiens) (UniProt P24462) (assay: LTEA_HepaRG_CYP3A7: Life Technologies and Expression Analysis (LTEA) Assay for CYP3A7 using HepaRG (AID 2283492)). Settings: mRNA level, 48 h; actives raise or lower the signal.
Method in brief: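 CYP3A7 transcript levels were read by TaqMan qRT-PCR on Fluidigm arrays after 48 h chemical exposure of human HepaRG cells, with housekeeping-gene normalisation. Eight half-log concentrations up to 100 uM in 0.5% DMSO were tested in duplicate.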

Sequence of Cytochrome P450 3A7 (Homo sapiens) (P24462 whole entry, looked up): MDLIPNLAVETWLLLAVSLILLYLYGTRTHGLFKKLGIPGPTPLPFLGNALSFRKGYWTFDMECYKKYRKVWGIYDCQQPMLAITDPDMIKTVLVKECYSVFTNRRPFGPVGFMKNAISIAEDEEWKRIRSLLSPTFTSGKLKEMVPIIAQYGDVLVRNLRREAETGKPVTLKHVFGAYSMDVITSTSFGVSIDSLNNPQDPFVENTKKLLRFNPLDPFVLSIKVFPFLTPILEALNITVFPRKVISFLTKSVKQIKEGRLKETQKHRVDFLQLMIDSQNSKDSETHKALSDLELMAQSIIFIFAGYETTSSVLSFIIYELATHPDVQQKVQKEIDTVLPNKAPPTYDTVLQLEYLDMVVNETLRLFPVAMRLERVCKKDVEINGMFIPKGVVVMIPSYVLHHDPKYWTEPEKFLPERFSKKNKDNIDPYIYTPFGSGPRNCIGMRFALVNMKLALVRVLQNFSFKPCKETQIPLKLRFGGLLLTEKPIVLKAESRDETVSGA

For `N#Cc1cc(Br)c(O)c(Br)c1`, which AC50 is on record?
Its AC50 is 11.3 µM (active).

With `CCOC(=O)C(Cl)Cc1cc(-n2nc(C)n(C(F)F)c2=O)c(F)cc1Cl` (configuration not stated) as the molecule, how does the AC50 read?
The AC50 was 34.3 µM (active).

For `CC(C)Oc1cc(-n2nc(C(C)(C)C)oc2=O)c(Cl)cc1Cl`, which outcome is on record?
The outcome was “inactive”.

With `COc1nc(NC(C)C)nc(NC(C)C)n1` as the molecule, how does the outcome read?
The outcome was “inactive”.

`C=CCC1=C(C)C(OC(=O)C2C(C=C(C)C)C2(C)C)CC1=O` (configuration not stated) was tested. Which outcome did it give?
Its outcome is “inactive”.

Which AC50 does the source give for `CCc1nn(C)c(C(=O)NCc2ccc(C(C)(C)C)cc2)c1Cl` here?
The AC50 was 0.35 µM (active).

Which outcome does the source give for `COc1cnc(OC)n2nc(NS(=O)(=O)c3c(OCC(F)F)cccc3C(F)(F)F)nc12` here?
Its outcome is “inactive”.

`CCOC(=O)CC(SP(=S)(OC)OC)C(=O)OCC` (configuration not stated) was tested. Which outcome did it give?
Its outcome is “inactive”.

How did the AC50 turn out when `Cc1cc(Cl)ccc1OCC(=O)O` was run?
Its AC50 is 18.8 µM (active).

For `COP(=S)(OC)Oc1nc(Cl)c(Cl)cc1Cl`, which outcome is on record?
Its outcome is “inactive”.

For `CO/C=C(/C(=O)OC)c1ccccc1Oc1cc(Oc2ccccc2C#N)ncn1`, which outcome is on record?
The outcome was “inactive”.

With `CNC(=O)ON=CC(C)(C)SC` as the molecule, how does the outcome read?
The outcome was “inactive”.

Which outcome does the source give for `CC(Oc1ccc(Cl)cc1Cl)C(=O)O` (configuration not stated) here?
The outcome was “inactive”.

Which AC50 does the source give for `CCCCNC(=O)OCC#CI` here?
The AC50 was 50 µM (active).

How did the outcome turn out when `COC(=O)c1ccccc1C(=O)OC` was run?
The outcome was “inactive”.

For `CN(C)C(=S)SSC(=S)N(C)C`, which outcome is on record?
Its outcome is “inactive”.

How did the outcome turn out when `CCCCC(CC)COC(=O)c1ccccc1C(=O)OCC(CC)CCCC` (configuration not stated) was run?
Its outcome is “inactive”.

How did the outcome turn out when `C=CCC1=C(C)[C@@H](OC(=O)[C@@H]2[C@@H](C=C(C)C)C2(C)C)CC1=O` was run?
Its outcome is “inactive”.

For `CON(C)C(=O)Nc1ccc(Cl)c(Cl)c1`, which outcome is on record?
The outcome was “inactive”.

`C#CCOS(=O)OC1CCCCC1Oc1ccc(C(C)(C)C)cc1` (configuration not stated) was tested. Which AC50 did it give?
Its AC50 is 29.5 µM (active).

How did the outcome turn out when `CS/C(C)=N/OC(=O)N(C)SN(C)C(=O)O/N=C(\C)SC` was run?
The outcome was “inactive”.

For `CCCN(CCC)c1c([N+](=O)[O-])cc(S(N)(=O)=O)cc1[N+](=O)[O-]`, which AC50 is on record?
Its AC50 is 6.08 µM (active).

What about the outcome of the same molecule?
The outcome was “inactive”.

Which outcome does the source give for `Oc1ccccc1-c1ccccc1` here?
Its outcome is “inactive”.

How did the AC50 turn out when `COC(=O)C(C)Oc1ccc(Oc2ccc(Cl)cc2Cl)cc1` (configuration not stated) was run?
Its AC50 is 27.3 µM (active).

How did the outcome turn out when `O=C(O)c1nc(Cl)ccc1Cl` was run?
Its outcome is “inactive”.
